HCV inhibitor: HCV inhibition; 3.4% of 340,000 active; Huh7.5.1 HCVcc-Cre infection, luciferase reporter, 44 h; Potency, µM (highest dose often 41.8 µM), hits mostly inhibitors; active = well fitted inhibition curve with a large enough effect; inconclusive = small, poorly fitted or top-dose-only effect, or another doubt; inactive = no such curve, though single readings can be large or run the other way
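HCVcc-Cre virus at an moi near 0.5 was added right after compound to cells cultured 4 h from seeding (1,000 cells/well). Luciferase activity was determined 44 h later, 15 min after substrate addition at RT.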
Marburg entry inh: blocks Marburg virus binding to or entry into cells; AID 540276; 1.8% of 300,000 active; Marburg virus pseudotyped entry inhibition, cell reporter; Potency, µM (top dose mostly 37.8 µM), actives largely listed as inhibitors; calls by dose curve; tested in HEK293 cells
Lassa entry inh: inhibitors of Lassa virus binding or cell entry | Lassa virus pseudotype entry inhibition, cell reporter | Potency, µM (highest dose often 37.9 µM), most hits filed as inhibitors | 1.2% of 300,000 active | AID 540256; calls by dose curve; tested in HEK293 cells; also: nearly all actives have a fitted effect of over 50% in size
Cycloheximide cs: counter-screen hit for Shiga toxin inhibitors, cycloheximide. cell reporter, cycloheximide protein synthesis inhibition counterscreen. max response, %. 12% of 300,000 active; in the data active = max response mostly above about 13%, no sharp cut-off; inactive = mostly below about 14%; also: read at 38.3 µM for the half of the compounds with a filed dose
Shiga toxin inh: inhibitors of Shiga toxin in Vero cells; Vero cells, Shiga toxin protein synthesis inhibition reporter; inhibition, % at 38.7 µM; 9.2% of 290,000 active; AID 2315; in the data active = inhibition mostly above about 28%, no sharp cut-off; inactive = mostly below about 43%
FMDV inh: blocks foot and mouth disease virus; 1.2% of 410,000 active; Potency, µM (highest dose often 57.9 µM), most hits filed as inhibitors; AID 1159524; FMDV antiviral cell-based qHTS; calls by dose curve; tested in HEK293T cells; also: read-out not given here; nearly all actives have a fitted effect of over 45% in size
Each line names hits and unclear results; the compound was inactive in the other large screens. A selection: hits, their analogues and other compounds. The true share with any hit is near 13%.

CCN(CC)c1ccc(NC(=O)c2ccc3c(c2)OCO3)cc1	HCV inhibitor inconclusive, Marburg entry inh inconclusive, Cycloheximide cs 55, Shiga toxin inh 58
O=C(O)c1cc(NN=Nc2cccc([N+](=O)[O-])c2)cc([N+](=O)[O-])c1	none (no result: Marburg entry inh, Lassa entry inh)
COC(=O)c1[nH]c2ccc(C)cc2c1NC(=O)CN1CCc2cc(OC)c(OC)cc2C1	HCV inhibitor 10µM, Marburg entry inh inconclusive, FMDV inh inconclusive
CCOc1ccc(C(=O)Nc2ccc3c(c2)OCO3)cc1OCC	HCV inhibitor 5.6µM
Cc1ccc(OCCCCn2cnc3ccccc32)c(C)c1	HCV inhibitor inconclusive, Marburg entry inh inconclusive, Lassa entry inh inconclusive
Cc1[nH]c2ccccc2c1C(=O)C(=O)NCc1cccs1	Lassa entry inh inconclusive
CC(=O)NN1C(=O)c2ccc3c4c(ccc(c24)C1=O)C(=O)N(NC(C)=O)C3=O	HCV inhibitor 10µM (no result: Marburg entry inh, Lassa entry inh)
O=C(COC(=O)c1ccc2c(c1Cl)C(=O)c1ccccc1C2=O)NC1CC1	Cycloheximide cs 31, Shiga toxin inh 39
COc1ccc(CCCNC(=O)C2Cc3c(-c4cccc(NC(C)=O)c4)ccnc3O2)cc1 (stereo unspecified)	FMDV inh 35.5µM (no result: HCV inhibitor, Marburg entry inh, Lassa entry inh, Cycloheximide cs, Shiga toxin inh)
O=c1[nH]c(SCc2ccccc2)nc2ccsc12	Marburg entry inh inconclusive, Cycloheximide cs 36
CCCc1cc(=O)[nH]c(SCC(=O)Nc2cc(S(=O)(=O)N3CCCCC3)ccc2Cl)n1	none (no result: Cycloheximide cs, Shiga toxin inh)
Cc1c(C)n(CCCN(C)C)c2ncnc(NCc3ccccc3)c12	Marburg entry inh inconclusive
Cc1nn(C)c(Cl)c1CN1CCCC(CO)(Cc2cccc(Cl)c2)C1 (stereo unspecified)	none (no result: Marburg entry inh, Lassa entry inh)
O=C(CNc1ccc(F)cc1Cl)Nc1cccc(S(=O)(=O)N2CCCCC2)c1	HCV inhibitor inconclusive (no result: Marburg entry inh, Lassa entry inh, Cycloheximide cs, Shiga toxin inh)
Cc1sc(NC(=O)c2ccccc2F)c(CN2CCCCC2)c1C	HCV inhibitor inconclusive, Cycloheximide cs 50, Shiga toxin inh 127
CC(=O)N1N=C(c2cccnc2)OC1c1ccc(C(C)C)cc1 (stereo unspecified)	Marburg entry inh inconclusive
Cc1ccc(NC(=O)CSc2nnc(-c3cc4occc4n3C)n2-c2ccccc2C)cc1F	none (no result: HCV inhibitor, Marburg entry inh, Cycloheximide cs, Shiga toxin inh)
CC1CCCCN1S(=O)(=O)c1cn(C)c(=O)n(C)c1=O (stereo unspecified)	none (no result: Marburg entry inh, Lassa entry inh)
Cc1ccc(OCC(O)CN2CCC(Cc3ccccc3)CC2)c(C)c1 (stereo unspecified)	HCV inhibitor 11.2µM (no result: Marburg entry inh, Lassa entry inh)
Cc1ccc(N2CCN(C(=O)c3cc(COc4c(C)cccc4C)on3)CC2)c(C)c1	HCV inhibitor inconclusive
Cc1ccc(NC(=O)c2sc3nc(CCl)[nH]c(=O)c3c2C)c(C)c1	HCV inhibitor 11µM, Shiga toxin inh 59, FMDV inh inconclusive
COc1ccc(CCNc2oc(COc3ccc(Cl)cc3)nc2C#N)cc1OC	Marburg entry inh inconclusive, FMDV inh 31.6µM (no result: HCV inhibitor, Cycloheximide cs, Shiga toxin inh)
C=CCN(c1ccc(C(=O)OC)cc1)S(=O)(=O)c1ccccc1	Cycloheximide cs 33, Shiga toxin inh 92
Cc1nn(-c2ccccc2)c(C)c1/C=N/NC(=O)c1cc(O)cc(O)c1	none (no result: Marburg entry inh, Lassa entry inh)
Cc1ccc(C2(c3ccc(C)cc3)CC2C(=O)NC(C)C)cc1 (stereo unspecified)	Marburg entry inh 12.6µM
Cc1ccccc1-n1ncc(C(C)NC(=O)c2ccccc2)c1C (stereo unspecified)	HCV inhibitor inconclusive, Cycloheximide cs 35.5 (no result: Marburg entry inh, Lassa entry inh)
Cc1sc2ncnc(SC(C)C(=O)N3c4ccccc4Sc4ccccc43)c2c1C (stereo unspecified)	HCV inhibitor inconclusive, Marburg entry inh 11µM, Lassa entry inh inconclusive
CCOC(=O)C(C)n1cnc2c(cnn2-c2ccc(Cl)cc2)c1=O (stereo unspecified)	none
O=C(CSc1ccc(-c2ccc(F)cc2)nn1)N1CCN(c2ccccc2)CC1	none
COc1ccc(CN(C)C(=O)c2cc(-c3ccccc3)nc3ccc(C)cc23)c(OC)c1OC	HCV inhibitor 10µM, Marburg entry inh inconclusive, Lassa entry inh inconclusive, Cycloheximide cs 16.8
CCc1ccc(NC(=O)c2ccc(OC)c([N+](=O)[O-])c2)cc1	HCV inhibitor inconclusive, Marburg entry inh inconclusive, Cycloheximide cs 37, Shiga toxin inh 90
O=C(CN1C(=O)c2ccccc2C1=O)OC(C(=O)c1ccc(Cl)cc1)c1ccccc1 (stereo unspecified)	none
Cc1cccc(NC(=O)[C@@H]2CCCN2C2=NS(=O)(=O)c3ccccc32)c1C	none (no result: Cycloheximide cs, Shiga toxin inh)
O=C(Cc1ccccc1[N+](=O)[O-])NCc1ccc(Cl)cc1Cl	Marburg entry inh inconclusive, Lassa entry inh inconclusive, Cycloheximide cs 44, Shiga toxin inh 87
COc1ccc(S(=O)(=O)N2CCOCC2)cc1NC(=O)CN1CCCCCC1	Lassa entry inh inconclusive
O=C1CN(S(=O)(=O)c2ccc(F)cc2)CCN1	none (no result: Cycloheximide cs, Shiga toxin inh)
COC(=O)c1cc(-c2ccc(OC)c(OC)c2)n[nH]1	none
CCOC(=O)c1cc(OC(=O)c2ccc(OC)cc2)n(-c2ccccc2)n1	Marburg entry inh inconclusive (no result: HCV inhibitor, Cycloheximide cs, Shiga toxin inh)
CN(C)C(/C=C/Nc1ccc(O)cc1)=C(C#N)C#N	none
CCN1CCN(C2=C(Cl)C(=O)N(Cc3ccccc3)C2=O)CC1	Lassa entry inh inconclusive, FMDV inh inconclusive
Clc1ccc(SCc2cc(N3CCOCC3)nc(-c3ccccn3)n2)cc1	HCV inhibitor 8.9µM, Marburg entry inh inconclusive, Lassa entry inh inconclusive
Cc1cc(C)n2nc(C(=O)OCC(=O)Nc3ccc(Cl)cc3)nc2n1	none (no result: HCV inhibitor, Marburg entry inh, Lassa entry inh, Cycloheximide cs, Shiga toxin inh)
O=C(Nc1nc(-c2ccccn2)cs1)Nc1ccc(F)cc1F	HCV inhibitor inconclusive, Marburg entry inh inconclusive, Lassa entry inh inconclusive, Cycloheximide cs 35, Shiga toxin inh 85
CCc1nnc(NC(=O)Cn2ccc(C(F)(F)F)n2)s1	Marburg entry inh inconclusive
CCCN(CCC)C(=O)CSc1nc2c(sc(=S)n2-c2ccc(OCC)cc2)c(=O)[nH]1	Lassa entry inh inconclusive, FMDV inh inconclusive
Cc1cc(Nc2ccc(N(C)C)cc2)n2ncnc2n1	Cycloheximide cs 43.5, Shiga toxin inh 97.7
Cc1occc1-c1nnc(SCC(=O)c2ccc3c(c2)OCCO3)n1CC1CCCO1 (stereo unspecified)	Cycloheximide cs 23, Shiga toxin inh 40 (no result: Marburg entry inh, Lassa entry inh)
CC(=O)Nc1cccc(-c2nc3ccccc3o2)c1	Cycloheximide cs 28, Shiga toxin inh 40 (no result: Marburg entry inh, Lassa entry inh)
CCc1cc(C(=O)c2ccccc2)c(N)s1	none
CCOc1ccc(N(C)S(=O)(=O)c2ccc(C)c(C(=O)OCC(=O)c3c[nH]c4ccccc34)c2)cc1	Marburg entry inh 1.4µM
O=c1c2[nH]c3ccccc3c2nc2n1CCCS2	Lassa entry inh inconclusive, Cycloheximide cs 38, Shiga toxin inh 74
CCN(CC(=O)Nc1ccc2c(c1)OCO2)Cc1nc2ccccc2c(=O)[nH]1	none
Cc1ccc(/C(=C\CN2CCCC2)c2ccccn2)cc1	Marburg entry inh 11.2µM, Lassa entry inh inconclusive
Cc1ccc(C(=O)/C=C/c2ccco2)c(O)c1	Marburg entry inh inconclusive, Cycloheximide cs 37, Shiga toxin inh 56
CCOC(=O)Cc1csc(NC(=S)NC(=O)c2ccccc2Br)n1	Marburg entry inh inconclusive, Cycloheximide cs 20.5
